In PubChem BioAssay (NCATS):
Records with an inconclusive call do not appear. Calls of active or inactive are those of the source. The call rests on the fitted dose curve; in most records, active means well fitted curve in the direction sought with a large enough effect; inconclusive means small, poorly fitted or top-dose-only effect, or another doubt; inactive means no such curve, though single readings can be large; an effect the other way counts as inactive or inconclusive.

Key:
[1] = Quantitative High-Throughput drug screen in 47 multiple myeloma cell lines against the NCATS MIPE library collection: KMS26_JCRB cell viability assay (AID 1918975); further: nearly all actives have a fitted effect of over 45% in size
Outline: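 Myeloma cell lines, 500 cells per well, exposed to MIPE 4.0 library compounds for 48 h at 37C, 5% CO2. Viability from ATP by CellTiter-Glo luminescence; normalised to DMSO (100%) and media-only (0%) wells.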

[2] = Quantitative High-Throughput drug screen in 47 multiple myeloma cell lines against the NCATS MIPE library collection: MMM1_PLB cell viability assay (AID 1918976); further: nearly all actives have a fitted effect of over 35% in size
Outline: (§1)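 Viability after 48 h drug exposure was measured as ATP-dependent luminescence. Cells, 500 per well, sat at 37 °C under 5% CO2; DMSO wells set 100%, media-only wells 0%.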

[3] = Quantitative High-Throughput drug screen in 47 multiple myeloma cell lines against the NCATS MIPE library collection: MOLP8_DSMZ cell viability assay (AID 1918977); further: nearly all actives have a fitted effect of over 45% in size
Outline: as §1

[4] = Quantitative High-Throughput drug screen in 47 multiple myeloma cell lines against the NCATS MIPE library collection: NCIH929_DSMZ cell viability assay (AID 1918978); further: nearly all actives have a fitted effect of over 35% in size
Outline: as §1

[5] = Quantitative High-Throughput drug screen in 47 multiple myeloma cell lines against the NCATS MIPE library collection: MM1S_ATCC cell viability assay (AID 1918980); further: nearly all actives have a fitted effect of over 45% in size
Outline: as §1

[6] = Quantitative High-Throughput drug screen in 47 multiple myeloma cell lines against the NCATS MIPE library collection: MM1R_ATCC cell viability assay (AID 1918981); further: nearly all actives have a fitted effect of over 35% in size
Outline: as §1

[7] = Quantitative High-Throughput drug screen in 47 multiple myeloma cell lines against the NCATS MIPE library collection: LP1_DSMZ cell viability assay (AID 1918982); further: nearly all actives have a fitted effect of over 35% in size
Outline: as §1

[8] = Quantitative High-Throughput drug screen in 47 multiple myeloma cell lines against the NCATS MIPE library collection: KMS28PE_JCRB cell viability assay (AID 1918983); further: nearly all actives have a fitted effect of over 35% in size
Outline: as §1

[9] = Quantitative High-Throughput drug screen in 47 multiple myeloma cell lines against the NCATS MIPE library collection: OCIMY1_PLB cell viability assay (AID 1918979); further: nearly all actives have a fitted effect of over 35% in size; on viability: series mostly up to about 46 µM
Outline: as §1
Potency means the concentration at half of the fitted maximal effect.

COc1cccc(OC)c1-c1cc(C(=O)NC2(C(=O)O)C3CC4CC(C3)CC2C4)nn1-c1ccnc2cc(Cl)ccc12 (stereo not drawn)
Potency [1]: inactive | Potency [2]: 14.8 µM (active) | Potency [3]: inactive | Potency [4]: inactive | Potency [5]: 16.6 µM (active) | Potency [6]: inactive | Potency [7]: inactive | Potency [8]: inactive

CCOC(=O)c1c(CSc2ccccc2)n(C)c2cc(Br)c(O)c(CN(C)C)c12
Potency [1]: 11.8 µM (active) | Potency [2]: 18.7 µM (active) | Potency [3]: 5.9 µM (active) | Potency [4]: inactive | Potency [5]: 20.9 µM (active) | Potency [8]: 18.7 µM (active)

C#C[C@]1(O)CC[C@H]2[C@H]3CCc4cc(OC)ccc4[C@H]3CC[C@@]21C
Potency [1]: 2.64 µM (active) | Potency [2]: 18.7 µM (active) | Potency [3]: inactive | Potency [9]: inactive | Potency [8]: inactive

CC(C)CNc1ccnc(NCc2csc(-c3ccccc3)n2)n1
Potency [1]: 16.6 µM (active) | Potency [2]: 5.9 µM (active) | Potency [3]: 20.9 µM (active) | Potency [5]: 20.9 µM (active) | Potency [6]: 18.7 µM (active) | Potency [7]: 11.8 µM (active)

Oc1cc(O)cc(C=Cc2ccc(O)c(O)c2)c1
Potency [1]: 23.5 µM (active) | Potency [2]: 23.5 µM (active) | Potency [3]: 18.7 µM (active) | Potency [4]: 6.62 µM (active) | Potency [6]: 20.9 µM (active)

Fc1ccc(CNc2ncnc3ccc(F)cc23)cc1
Potency [1]: inactive | Potency [2]: 4.18 µM (active) | Potency [4]: 16.6 µM (active) | Potency [9]: 14.8 µM (active) | Potency [5]: 14.8 µM (active) | Potency [6]: 10.5 µM (active) | Potency [7]: 2.64 µM (active) | Potency [8]: 11.8 µM (active)

COc1ccc(CCC(=O)Nc2nc3ccc(Cl)cc3s2)cc1OC
Potency [1]: inactive | Potency [2]: 3.72 µM (active) | Potency [3]: inactive | Potency [4]: 18.7 µM (active) | Potency [6]: inactive | Potency [8]: inactive

N=C1SC(=Cc2ccc(-c3ccc4c(c3)C(=O)NC4=O)o2)C(=O)N1c1ccc(Br)cc1
Potency [1]: 4.18 µM (active) | Potency [2]: 3.32 µM (active) | Potency [3]: 3.72 µM (active) | Potency [9]: 4.18 µM (active) | Potency [5]: 26.4 µM (active) | Potency [6]: 4.18 µM (active) | Potency [7]: 2.96 µM (active) | Potency [8]: 4.69 µM (active)

CC(C)(C)c1[nH]cnc1C=c1[nH]c(=O)c(=Cc2ccccc2)[nH]c1=O
Potency [1]: 0.0241 µM (active) | Potency [2]: 15.2 µM (active) | Potency [4]: 0.0215 µM (active)

C[C@@H]1[C@H](C)CC[C@]2(C(=O)O)CC[C@]3(C)C(=CC[C@@H]4[C@@]5(C)CC[C@H](O)C(C)(C)[C@H]5CC[C@]43C)[C@@H]12
Potency [1]: 19.1 µM (active) | Potency [2]: 21.5 µM (active) | Potency [4]: inactive | Potency [9]: 54 µM (active) | Potency [5]: inactive | Potency [6]: 21.5 µM (active) | Potency [7]: 48.1 µM (active) | Potency [8]: 38.2 µM (active)

CCOC(=O)N1CCN([N+]([O-])=NOc2cc(ON=[N+]([O-])N3CCN(C(=O)OCC)CC3)c([N+](=O)[O-])cc2[N+](=O)[O-])CC1
Potency [1]: 2.35 µM (active) | Potency [2]: 6.62 µM (active) | Potency [3]: 2.35 µM (active) | Potency [9]: 7.43 µM (active) | Potency [5]: 9.35 µM (active) | Potency [6]: 2.09 µM (active) | Potency [7]: 33.2 µM (active) | Potency [8]: 5.9 µM (active)

COc1cc2ncn(-c3cc(OCc4ccccc4S(C)(=O)=O)c(C#N)s3)c2cc1OC
Potency [1]: inactive | Potency [2]: 5.9 µM (active) | Potency [4]: 4.69 µM (active) | Potency [9]: inactive | Potency [5]: 20.9 µM (active) | Potency [6]: inactive | Potency [7]: inactive

Cc1ccc(C(=O)N(CCCN)[C@@H](c2nc3cc(Cl)ccc3c(=O)n2Cc2ccccc2)C(C)C)cc1
Potency [1]: 23.5 µM (active) | Potency [2]: 26.4 µM (active) | Potency [4]: 8.33 µM (active)

Cc1cccc(-c2[nH]c(C(C)(C)C)nc2-c2ccc3c(c2)OCO3)n1
Potency [1]: 16.6 µM (active) | Potency [2]: 16.6 µM (active) | Potency [3]: 6.62 µM (active) | Potency [4]: 6.62 µM (active) | Potency [5]: 16.6 µM (active) | Potency [8]: 20.9 µM (active)

C[C@@]1(C(=O)Nc2ccc(F)nc2)CCCN1c1nc(Nc2cc(C3CC3)[nH]n2)c2cccn2n1
Potency [1]: 0.0066 µM (active) | Potency [2]: 0.0209 µM (active) | Potency [4]: 0.0235 µM (active) | Potency [5]: 0.0469 µM (active) | Potency [6]: 0.0166 µM (active) | Potency [8]: 0.0296 µM (active)

Cc1nn(Cc2ccccc2Cl)c(C)c1CN(C)CC(O)COc1ccc(Cl)cc1 (stereo not drawn)
Potency [1]: 20.9 µM (active) | Potency [2]: 18.7 µM (active) | Potency [4]: 23.5 µM (active) | Potency [9]: 18.7 µM (active) | Potency [6]: 20.9 µM (active) | Potency [8]: 4.69 µM (active)

COC1CCC(C(=O)c2ccc3nc4c(cc3c2)CCCO4)CC1 (stereo not drawn)
Potency [1]: 23.5 µM (active) | Potency [2]: 2.64 µM (active) | Potency [5]: 20.9 µM (active) | Potency [6]: 18.7 µM (active) | Potency [8]: 23.5 µM (active)

CO[C@H]1O[C@@H]2O[C@@]3(C)CC[C@@H]4[C@@H](C)CC[C@@H]([C@H]1C)[C@@]24OO3
Potency [1]: inactive | Potency [2]: 3.72 µM (active) | Potency [4]: 0.833 µM (active) | Potency [9]: inactive | Potency [5]: inactive | Potency [6]: 10.5 µM (active) | Potency [8]: 4.18 µM (active)

COc1cc(F)c(C(C)C)cc1-c1ccc(C(F)(F)F)cc1CN1C(=O)O[C@H](c2cc(C(F)(F)F)cc(C(F)(F)F)c2)[C@@H]1C
Potency [1]: inactive | Potency [2]: 1.18 µM (active) | Potency [4]: inactive | Potency [6]: 0.296 µM (active) | Potency [7]: 0.662 µM (active)

Cc1ccc(NC(=O)Nc2cc(C(F)(F)F)ccc2F)cc1Nc1ccc2c(c1)NC(=O)C2=Cc1ccc[nH]1
Potency [1]: 37.2 µM (active) | Potency [2]: 33.2 µM (active) | Potency [4]: 4.18 µM (active) | Potency [9]: 23.5 µM (active) | Potency [6]: 26.4 µM (active) | Potency [7]: 26.4 µM (active)

CCCCCCCCCCCCCCCC(=O)O[C@H]1[C@@H](O)[C@@H](O)[C@@H]([C@H](NC(=O)[C@@H]2C[C@@H](CCC)CN2C)[C@H](C)Cl)O[C@@H]1SC
Potency [1]: inactive | Potency [2]: 4.18 µM (active) | Potency [4]: 2.96 µM (active) | Potency [5]: 18.7 µM (active) | Potency [6]: inactive | Potency [8]: inactive

CC1(COc2ccc3c(c2)ncn3-c2ccc3cccc(N4CCC(N)CC4)c3n2)COC1
Potency [1]: 14.8 µM (active) | Potency [2]: 1.48 µM (active) | Potency [9]: 1.48 µM (active) | Potency [6]: 0.526 µM (active) | Potency [7]: 1.18 µM (active) | Potency [8]: 0.59 µM (active)

CCOC(=O)N1c2ccc(C(F)(F)F)cc2[C@@H](N(Cc2cc(C(F)(F)F)cc(C(F)(F)F)c2)C(=O)OC)C[C@H]1CC
Potency [1]: 3.32 µM (active) | Potency [2]: 8.33 µM (active) | Potency [4]: 8.33 µM (active) | Potency [9]: 16.6 µM (active) | Potency [6]: 2.96 µM (active) | Potency [8]: 4.69 µM (active)

C[C@@H]1CC=CC=CC=CC=C[C@@H](O[C@@H]2O[C@H](C)[C@@H](O)[C@H](N)[C@H]2O)C[C@@H]2O[C@](O)(C[C@@H](O)C[C@@H]3O[C@@H]3C=CC(=O)O1)C[C@H](O)[C@@H]2C(=O)O
Potency [1]: inactive | Potency [2]: 23.5 µM (active) | Potency [4]: 16.6 µM (active) | Potency [9]: 9.35 µM (active) | Potency [5]: 20.9 µM (active) | Potency [6]: 14.8 µM (active) | Potency [8]: 14.8 µM (active)

CC(O)=C(C#N)C(=O)Nc1ccc(C(F)(F)F)cc1
Potency [1]: 18.7 µM (active) | Potency [2]: 3.72 µM (active) | Potency [9]: inactive | Potency [5]: 16.6 µM (active) | Potency [6]: 16.6 µM (active) | Potency [8]: 16.6 µM (active)
